These results are taken from the supplement of paper PMC12350171.

Structures can show the parent of a compound that is named as a salt.

The subject of this assay is Haemophilus parainfluenzae. The assay is described as follows: growth AUC normalised to DMSO control (fraction of control); higher = less growth inhibition, active = hit call of the paper. Conditions: 20 µM;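 active = AUC significantly below DMSO controls by Student t-fit with adjusted P under 0.01; inactive = not significantly reduced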. The method, boiled down:
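Pathogens were passaged twice under anaerobic conditions, then inoculated into pre-reduced mGAM plates at a starting OD578 of 0.01, with compound at 20 μM and 1% DMSO, and sealed with breathable membranes. For Haemophilus parainfluenzae, the medium was supplemented with hemin and NAD. OD578 was read every hour for 24 h in three biological replicates. Growth-curve AUC was calculated by the trapezoidal rule up to the exponential-to-stationary transition and normalised to DMSO controls on the same plate.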
Regarding `Nc1nc2n[nH]nc2c(=O)[nH]1` [Azaguanine-8], the “growth AUC normalised to DMSO control” value is 0.992 (inactive).
For the compound `Clc1ccc(COC(Cn2ccnc2)c2ccc(Cl)cc2Cl)cc1` (stereo not given) [Econazole nitrate], the “growth AUC normalised to DMSO control” value is 1.09 (inactive).
In the case of `Cc1ccc(C)c(OCCCC(C)(C)C(=O)O)c1` [Gemfibrozil], the “growth AUC normalised to DMSO control” value was 0.971 (inactive).
Take `CC(=O)O[C@H]1C(=O)[C@@]2(C)[C@H]([C@H](OC(=O)c3ccccc3)[C@]3(O)C[C@H](OC(=O)[C@H](O)[C@@H](NC(=O)c4ccccc4)c4ccccc4)C(C)=C1C3(C)C)[C@]1(OC(C)=O)CO[C@@H]1C[C@@H]2O` [Paclitaxel]: the “growth AUC normalised to DMSO control” value was 1.08 (inactive).
Under `CN(C)C/C=C(/c1ccc(Br)cc1)c1cccnc1` [Zimelidine dihydrochloride monohydrate] stands 0.972 (inactive); under `NC(=O)c1cc[n+](CC2=C(C(=O)[O-])N3C(=O)[C@@H](NC(=O)[C@@H](c4ccccc4)S(=O)(=O)O)[C@H]3SC2)cc1` [Cefsulodin sodium salt], 0.912 (inactive); under `CCCSc1ccc2[nH]c(NC(=O)OC)nc2c1` [Albendazole], 1.08 (inactive).
The figure for `CC(C)(CO)[C@@H](O)C(=O)NCCCO` [(D)-Panthenol] is 0.991 (inactive); for `NC[C@H]1O[C@H](O[C@H]2[C@H](O[C@@H]3O[C@H](CO)[C@@H](O)[C@H]3O)[C@@H](O)[C@H](N)C[C@@H]2N)[C@H](N)[C@@H](O)[C@@H]1O` [Ribostamycin sulfate salt] it is 0.812 (active).
`C[C@@H]1C[C@H]2[C@@H]3C[C@H](F)C4=CC(=O)C=C[C@]4(C)[C@@]3(F)[C@@H](O)C[C@]2(C)[C@@]1(O)C(=O)CO` [Flumethasone]: the “growth AUC normalised to DMSO control” value was 1 (inactive).
